# HDAC3 inhib – inhibitors of human histone deacetylase 3. O15379. recombinant HDAC3, fluorogenic peptide/trypsin coupled, fluorescence. inhibition, % at 8.3 µM. 320,000 compounds, 0.15% hits; in the data active = inhibition above about 26%, passing the limit was not always enough; inconclusive = no clear call, values can overlap the other calls
# Rtt109 Vps75 – blocks Candida albicans Rtt109/Vps75 acetyltransferase activity. Q5AAJ8. purified Rtt109/Vps75, ThioGlo CoA-SH fluorescence, 4 h. inhibition, % at 34.9 µM. 330,000 compounds, 0.16% hits. AID 540336;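 active = inhibition of at least 50% in every replicate; inconclusive = best replicate reaches 50% inhibition but some replicates fall short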
# Target sequence (Q5AAJ8 whole entry, looked up): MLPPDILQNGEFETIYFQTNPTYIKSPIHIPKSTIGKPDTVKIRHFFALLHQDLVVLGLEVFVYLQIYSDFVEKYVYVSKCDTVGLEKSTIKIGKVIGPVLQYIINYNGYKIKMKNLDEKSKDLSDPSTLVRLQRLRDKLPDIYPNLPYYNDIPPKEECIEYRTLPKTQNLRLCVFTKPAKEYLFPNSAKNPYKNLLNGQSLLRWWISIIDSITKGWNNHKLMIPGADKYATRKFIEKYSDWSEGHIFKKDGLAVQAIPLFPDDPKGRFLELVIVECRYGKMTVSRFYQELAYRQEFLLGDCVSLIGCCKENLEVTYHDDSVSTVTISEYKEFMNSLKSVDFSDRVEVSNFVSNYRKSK
# GRK2 inh – human GRK2 inhibition via aptamer displacement | bead flow cytometry, FAM-aptamer displacement from GRK2 | inhibition of aptamer binding, % at 10 µM | 330,000 compounds, 0.59% hits;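 active = inhibition of aptamer binding above 40%, roughly 3 SD of noise, on plates passing a quality check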;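 also: median bead fluorescence of bound FAM aptamer so fluorescent compounds give negative values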
# Rce1 inhib – yeast Ras-converting enzyme inhibition | Q03530 | yeast membranes, quenched prenylated peptide cleavage fluorescence | calls only | 290,000 compounds, 0.27% hits;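 active = fall in fluorescence gain of 50% or more versus controls, with final raw signal at or below 3038400; inconclusive = same 50% fall but final raw signal above 3038400; inactive = fall in fluorescence gain under 50%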;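 also: plate controls were neutral control wells for no effect and wells lacking membranes for full effect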
# Efflux pump inh – antifungal efflux pump inhibition, Nile Red retention | S. cerevisiae Candida pump triplex | 330,000 compounds, 0.44% hits | inhibition, % at 10 µM;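 active = plate passing quality check with inhibition over a set limit, or well fluorescence over plate mean plus 4 SD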;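 also: Nile Red retained in pooled yeast measured as flow cytometry median fluorescence; 0% = buffer negative control and 100% = Enniatin B positive control; higher means more Nile Red kept so more efflux inhibition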
# ALR inh – inhibitors of human sulfhydryl oxidase ALR; P55789; inhibition, % (concentration not given with the values); purified ALR, DTT oxidation, H2O2 HRP-luminol luminescence; 290,000 compounds, 3.8% hits;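 active = mean replicate inhibition above about 79%, with every replicate also reaching it, limit read from the data; inconclusive = only one of the two criteria met; inactive = mean below limit and not every replicate reaching it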
# Target sequence (P55789 whole entry, looked up): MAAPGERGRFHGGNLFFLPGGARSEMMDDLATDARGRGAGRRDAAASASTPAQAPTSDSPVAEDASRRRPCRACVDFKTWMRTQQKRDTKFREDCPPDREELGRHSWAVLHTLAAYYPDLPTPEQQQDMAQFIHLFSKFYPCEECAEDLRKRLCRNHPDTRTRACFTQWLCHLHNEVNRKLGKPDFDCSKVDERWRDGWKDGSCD
# Numbers without * were called inactive; i = inactive; u = inconclusive; x = no result shown; + = active, no number. Sampled rows, rich in hits. Any-hit rate of the full collection: about 4.5%.
SMILES,HDAC3 inhib,Rtt109 Vps75,GRK2 inh,Rce1 inhib,Efflux pump inh,ALR inh
O=C(NCCc1ccccc1)c1c(O)c2cccc3c2n(c1=O)CC3,-2,10,3,i,0,-10
Cc1ccc(C)c(OCc2nc3ccc(S(=O)(=O)Nc4c(C)n(C)n(-c5ccccc5)c4=O)cc3[nH]2)c1,-5,23,3,i,0,-14
CCCCOc1ccc(C(=O)Nn2c(-c3cccs3)nc3ccccc3c2=O)cc1,-6,-20,3,+,0,-5
COc1ccc(N2CCN(C(=O)c3ccc(SC)cc3OC)CC2)cc1,1,x,0,i,0,85*
CC1CC(OC(=O)CN2CCCCC2)CC(C)(C)C1 (stereo not drawn),-2,x,0,i,0,1
Cc1cc(C(=O)NNc2ccc(C(C)C)cc2)n(C(C)(C)C)n1,-1,-4,0,i,0,x
CC(=O)Nc1cccc(-c2csc(Nc3ccc(Cl)cn3)n2)c1,-2,-8,1,i,0,98*
Cc1nc2c(C)cccc2cc1C(=O)N/N=C/c1ccc(O)cc1,8,2,0,i,0,99*
CN(C)CCNc1ncnc2oc(-c3ccccc3)c(-c3ccccc3)c12,-26,-5,0,+,0,-9
O=C(CSc1cccc[n+]1[O-])Nc1ccc2c(c1)OCCO2,-3,x,1,i,0,87*
Nc1ccc(S(=O)(=O)N2CCC(Cc3ccccc3)CC2)cc1,-2,0,0,i,0,3
CCn1c(SCC(=O)Nc2cccc(F)c2)nc2c(c1=O)SC(C)C2 (stereo not drawn),1,-2,3,i,0,x
COc1ccc2cc(/C=N/NC(=O)CSCc3ccc([N+](=O)[O-])cc3)c(Cl)nc2c1,7,-4,0,i,0,99*
COC(=O)c1cc(NCc2ccc3c(c2)OCO3)ccc1N1CCOCC1,-1,8,2,i,0,-1
Cc1ccc(S(=O)(=O)NCC(=O)OCC(=O)NCc2ccc(F)cc2)cc1,-6,-1,2,i,0,-23
CCCCN1C(=O)/C(=C/C=C2\Oc3ccccc3N2CC)SC1=S,x,8,x,i,x,x
CCCn1nc(NS(=O)(=O)c2cccc3nonc23)c2cc3cccc(C)c3nc21,12,25,0,i,0,97*
COc1ccccc1S(=O)(=O)N1CCNC(=O)C1,-4,-2,0,x,0,-7
CN(C)c1ccc(N/C=C/C(=O)c2ccccc2)cc1,6,-6,0,i,0,40
O=C(O)Cn1c(SCc2cccc3ccccc23)nc2ccccc21,3,7,0,i,0,98*
Cc1ccc(CSc2nc3nc(C)cc(C)n3n2)cc1,-9,-1,2,i,0,-2
Cc1ccc2nc3c(c(N)c2c1)CCN3c1ccccc1,-53,2,4,i,0,u
CCOC(=O)c1c(CSC(=N)N)n(C)c2cc(Br)c(OC(C)=O)cc12,8,85*,0,i,0,u
CCc1nnc(NS(=O)(=O)c2ccc(NC(=S)NC(=O)c3ccccc3)cc2)s1,-12,4,4,i,0,96*
Cc1oc2ccc(NS(=O)(=O)c3ccc(F)cc3)cc2c1C(=O)O,-1,-5,0,x,0,0
SMILES,HDAC3 inhib,Rtt109 Vps75,GRK2 inh,Rce1 inhib,Efflux pump inh,ALR inh
COc1ccc(CN2CCN(C(c3ccc(F)cc3)c3ccc(F)cc3)CC2)c(OC)c1OC,u,-3,0,+,0,0
Cc1c(NC(=S)N/N=C/c2ccc(N(C)C)cc2)c(=O)n(-c2ccccc2)n1C,-13,7,1,i,0,99*
COc1ccc(C2Nc3ccccc3C(=O)N2Cc2ccccc2)cc1COc1ccccn1 (stereo not drawn),-31,x,3,+,0,-2
CCN(CC)S(=O)(=O)c1ccc(OCC(=O)NC(=O)Cc2ccccc2)c([N+](=O)[O-])c1,7,4,3,x,0,-39
O=C(CSc1nnc(-c2ccco2)o1)Nc1c(F)cccc1F,-1,-1,0,x,0,x
COc1ccc(-c2nnn(CC(=O)N(CC3CCCO3)C(C(=O)NC(C)(C)C)c3ccco3)n2)cc1OC (stereo not drawn),4,19,2,i,0,x
Cc1ccnc(SCC(=O)NC2CC2)n1,-1,8,0,i,0,-1
Cc1ccc(C(=O)C2=C(O)C(=O)N(Cc3cccnc3)C2c2ccc(Br)cc2)o1 (stereo not drawn),5,9,0,x,0,5
N#C/C(=C\c1ccc(F)c(Br)c1)C(=O)NC1CC1,2,0,6,i,0,1
CC1CCN(C(=O)c2ccc(S(=O)(=O)Cc3cccc(F)c3)c([N+](=O)[O-])c2)CC1,0,-5,0,i,0,-1
OCc1ccccc1SSc1ccccc1CO,3,x,0,i,0,98*
CCCC/C(O)=C1\C(=O)CCCC1=NCCc1c(C)[nH]c2ccccc12,8,x,1,i,0,20
O=C(N/N=C/c1c(O)n(Cc2ccccc2)c(=O)c2ccccc12)c1cccnc1,8,-1,0,i,0,98*
COc1cccc2sc3ccc(NCCC4CCCN4C)cc3c(=O)c12 (stereo not drawn),-4,7,0,i,0,u
COc1cccc(NC(=O)CSc2nc(O)c(C)c(=O)n2-c2ccc(C)cc2)c1,-6,3,1,x,0,98*
CCCC(=O)Nc1nc2ccc(C(=O)OCC)cc2s1,-2,0,0,i,0,-10
O=c1[nH]c2ccccc2c2oc(CCl)nc12,3,78*,2,i,0,9
COc1ccc(CCNC(=O)COC(=O)c2cc(=O)[nH]c3ccccc23)cc1,-14,-6,0,x,0,1
COc1ccc(NC(=O)CSC2CC(=O)N(c3ccc4c(c3)OCCO4)C2=O)cc1 (stereo not drawn),1,u,0,x,0,99*
O=C(CN1CCCc2ccccc21)NC(=O)NCc1ccccc1,-2,-8,1,i,0,27
COc1ccc2nc(NC(=O)CSc3n[nH]c(N)n3)sc2c1,4,2,0,i,0,90*
Cc1cc(C)cc(N2C(=O)CC(Sc3ncn[nH]3)C2=O)c1 (stereo not drawn),29*,-4,3,i,0,-4
CN(C)/C=N/c1nc2nccc(-c3ccc(F)cc3)n2n1,-72,-5,0,+,0,-5
